Test results reported in PubChem BioAssay (NCATS).
Records with an inconclusive call do not appear. Values without a mark were called inactive. Activity calls are given as the source filed them. Calls follow the shape of the dose curve; as a rule, active = well fitted inhibition curve with a large enough effect; inconclusive = small, poorly fitted or top-dose-only effect, or effect the other way; inactive = flat fitted curve, though single readings scatter.

target: ATP-dependent 6-phosphofructokinase (Trypanosoma brucei brucei) (UniProt O15648); test: qHTS Validation Assay to Find Inhibitors of T. brucei phosphofructokinase (AID 485368); settings: T. brucei PFK enzyme assay, qHTS 7-point titration; series mostly up to 57.5 µM; activity change, negative = inhibition: at the top concentration
Sequence (O15648 whole entry, looked up): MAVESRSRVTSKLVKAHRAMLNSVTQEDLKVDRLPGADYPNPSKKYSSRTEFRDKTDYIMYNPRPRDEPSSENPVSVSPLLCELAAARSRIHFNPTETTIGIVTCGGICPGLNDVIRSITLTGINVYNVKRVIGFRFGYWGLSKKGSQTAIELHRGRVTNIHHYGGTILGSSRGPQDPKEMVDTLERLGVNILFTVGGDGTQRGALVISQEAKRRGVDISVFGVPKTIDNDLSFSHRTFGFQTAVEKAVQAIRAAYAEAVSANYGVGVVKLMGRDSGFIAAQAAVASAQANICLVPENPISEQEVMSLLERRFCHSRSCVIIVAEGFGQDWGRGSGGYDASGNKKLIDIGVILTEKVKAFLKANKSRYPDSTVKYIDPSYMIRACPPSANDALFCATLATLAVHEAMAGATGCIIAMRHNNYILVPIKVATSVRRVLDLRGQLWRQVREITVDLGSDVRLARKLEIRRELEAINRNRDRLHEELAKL
Text: NIH Molecular Libraries Probe Production Network [MLPCN]
NIH Chemical Genomics Center [NCGC]
PI Name: Malcolm Walkinshaw, University of Edinburgh
Various species of the protozoan family Trypanosomatidae are responsible for a range of serious human diseases in tropical and subtropical areas of the world. […] Many of the disorders caused by trypanosomatids are fatal if left untreated, but most currently used drugs are inefficient and toxic.
Oxidative metabolism involving the mitochondrial tricarboxylic acid cycle and oxidative phosphorylation are repressed in these parasites, and recent RNA interference (RNAi) experiments have shown that even partial depletion of certain individual glycolytic enzymes can lead to the death of cultured parasites. One such glycolytic enzyme, phosphofructokinase (PFK), catalyzes the formation of fructose-1,6-bisphosphate (F1,6BP) and ADP from fructose-6-phosphate (F6P) and ATP, and in many metabolic circumstances makes an important contribution to the control of flux through the glycolytic pathway. As a specific glycolytic target, PFK is particularly attractive as it catalyzes the first irreversible step in glycolysis, and structural and kinetic studies have shown very substantial and essential differences from corresponding host enzymes, allowing for the discovery of parasite-selective inhibitors.
The goal of this screen is to find small-molecule inhibitors of T. brucei PFK using a biochemical assay that measures PFK activity as a function of ADP production. A luminescence-based assay for T. brucei PFK activity has been developed which uses luciferase to detect production of ADP. Traditional luciferase-based nucleotide detection reagents rely on ATP production as a direct substrate for the luciferase reaction; however, PFK catalyzes the transfer of a phosphate from ATP to F6P, resulting in the net depletion of ATP. To directly measure the ADP product of the PFK reaction, we used the ADP-Glo detection kit (Promega), which utilizes two separate reactions to 1) deplete all remaining uncatalyzed ATP and 2) convert all remaining ADP to ATP, which is then detected through a traditional luciferase-coupled reaction. Compounds were screened as a concentration-titration series that ranged from 57 uM to 0.7 nM.
NCGC Assay Protocol Summary:
Substrate buffer was dispensed into white, solid 1536-well plates at 3uL/well in 0.1M triethanolamine (TEA) buffer, pH 8.0, containing final concentrations of 5 mM MgCl2, 0.01% Tween20, 0.5 mM fructose-6-phosphate (F6P) and 0.1mM ATP. Then, 23 nL of compounds or DMSO were delivered to each well using a pin tool. One uL T. brucei PFK (0.1M TEA, 0.01% Tween20, 0.1% bovine serum albumin (BSA) and 1.25nM PFK, final concentrations) was then dispensed, and plates were incubated at room temperature for 45 min. The luminescent detection reagent, ADP-Glo (Promega), was then added in two steps: the first reagent, ADP-Glo (which converts remaining uncatalyzed ATP), was added at 2.5uL/well and incubated for ten minutes at room temperature, and the second component, Kinase Detection reagent (which converts ADP to ATP as a substrate for luciferase-based luminescence), was added immediately after at 5uL/well, followed by one final ten minute room temperature incubation. The plates were measured on a ViewLux plate reader for luminescent signal using a clear filter with a one second exposure. The %Activity was determined from the corrected luminescence values. As no specific T. brucei PFK inhibitors have been identified in the literature, 1x (1.25nM) and 0x PFK enzyme controls (untreated) were included to normalize %Activity of identified inhibitors; 0x enzyme values corresponded to 100%Activity (full inhibition), while 1x PFK enzyme values were used to normalize 0%Activity (no inhibition).
Concentration-response curves were fitted to the signals arising from the resulting luminescence. […]

Row | Structure (SMILES) | outcome | activity change, negative = inhibition
1 | CC(C)c1cccc(C(C)C)c1O | inactive | 
2 | Cc1ncsc1CCCl | inactive | 
3 | O=c1[nH]oc2c1CCNC2 | inactive | 
4 | O=C(CCCN1CCC2(CC1)C(=O)NCN2c1ccccc1)c1ccc(F)cc1 | inactive | 
5 | CN1C(=O)CCS(=O)(=O)C1c1ccc(Cl)cc1 (stereo not given) | inactive | 
6 | CC(C)N(CCC(C(N)=O)(c1ccccc1)c1ccccn1)C(C)C (stereo not given) |  | 10.9%
7 | NCCc1ccc(O)cc1 | inactive | 
8 | O=P1(N(CCCl)CCCl)NCCCO1 (stereo not given) |  | -4.2%
9 | COc1ccc2c(c1OC)C(=O)O[C@H]2[C@@H]1c2cc3c(cc2CCN1C)OCO3 | inactive | 
10 | CCC1(c2ccc(N)cc2)CCC(=O)NC1=O (stereo not given) | inactive | 
